ALR H2O2 inh: blocks human ALR sulfhydryl oxidase activity | AID 485317 | actives 3.8% (n = 290,000) | inhibition, % (concentration not given with the values) | purified ALR, DTT oxidation, H2O2 HRP-luminol luminescence;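 active = mean replicate inhibition above about 79%, with every replicate also reaching it, limit read from the data; inconclusive = only one of the two criteria met; inactive = mean below limit and not every replicate reaching it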
PfG6PD inh: PfG6PD (Plasmodium falciparum) enzyme inhibition. PfGluPho enzyme, NADPH resazurin-diaphorase fluorescence. inhibition, % at 20 µM. actives 0.78% (n = 350,000);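 active = inhibition reaching at least a set limit at 20 µM in the primary screen, cut at about 59% in these data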;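 also: 0% = DMSO wells with substrate and 100% = DMSO wells lacking glucose-6-phosphate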
Cardio protect: protects H9c2 cardiomyocytes from peroxide injury; protection from H2O2 cell death, % at 20 µM; actives 0.63% (n = 360,000); H2O2 injury protection, ATPLite, 2 h;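 active = compounds giving at least 50% protection of heart cells from peroxide-induced death in the single-dose screen, raw or plate-pattern-corrected value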;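 also: 0% = DMSO wells with peroxide and 100% = DMSO wells without peroxide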
PfM18AAP inh-1: PfM18AAP enzyme inhibition | inhibition, % at 7.35 µM | AID 1822 | actives 1.2% (n = 290,000) | recombinant PfM18AAP, H-Glu-NHMec fluorogenic cleavage;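 active = inhibition above the campaign mean inhibition over all tested compounds plus 3 SD, cut at about 28% in these data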;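 also: 0% = plate median of test compound wells and 100% = 2 mM ZnCl2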
PHOSPHO1 block: blocks human PHOSPHO1 phosphatase activity | actives 1.1% (n = 290,000) | inhibition, % at 13.3 µM | recombinant PHOSPHO1, absorbance phosphatase assay | Q8TCT1 | AID 1565; in the data active = inhibition above about 60%
Target sequence (Q8TCT1 whole entry, looked up): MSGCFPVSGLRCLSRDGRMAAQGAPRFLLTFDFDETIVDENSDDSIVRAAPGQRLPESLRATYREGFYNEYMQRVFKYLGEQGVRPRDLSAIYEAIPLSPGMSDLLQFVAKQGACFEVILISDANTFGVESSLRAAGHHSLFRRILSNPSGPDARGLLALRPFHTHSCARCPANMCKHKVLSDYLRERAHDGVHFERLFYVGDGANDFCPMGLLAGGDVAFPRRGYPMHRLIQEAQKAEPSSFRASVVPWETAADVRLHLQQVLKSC
PfM18AAP inh-2: PfM18AAP inhibition, confirmation. inhibition, % at 7.35 µM. AID 2170. actives 28% (n = 2,400). recombinant PfM18AAP, H-Glu-NHMec fluorogenic cleavage. shares compounds with PfM18AAP inh-1;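 active = mean inhibition over replicate wells above the hit cutoff set for the earlier primary screen, cut at about 29% in these data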;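 also: 0% = median of test compound wells and 100% = 2 mM ZnCl2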
CTSL1 counter: counter-screen for PFM18AAP inhibitors: confirmation of human cathepsin L inhibitors; shares compounds with PfM18AAP inh-1; purified cathepsin L1, Z-Leu-Arg-MCA fluorescence; inhibition, % at 5.96 µM; 2,400 tested, under 10 active;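 active = average inhibition across replicates above the hit cutoff set in the earlier primary screen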;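 also: 0% = median of test compound wells and 100% = Z-Phe-Ala-diazomethylketone 1 µM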
Target sequence (P07711 whole entry, looked up): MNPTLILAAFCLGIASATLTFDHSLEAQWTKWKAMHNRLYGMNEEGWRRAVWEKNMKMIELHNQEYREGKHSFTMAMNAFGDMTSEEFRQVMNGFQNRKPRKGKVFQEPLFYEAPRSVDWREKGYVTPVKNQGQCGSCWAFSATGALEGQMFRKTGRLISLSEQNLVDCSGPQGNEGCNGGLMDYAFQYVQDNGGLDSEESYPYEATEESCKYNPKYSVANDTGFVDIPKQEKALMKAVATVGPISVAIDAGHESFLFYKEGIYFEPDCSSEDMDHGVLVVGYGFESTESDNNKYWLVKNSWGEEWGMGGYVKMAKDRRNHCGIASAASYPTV
An asterisk follows results filed as active; ? = inconclusive; . = no result shown. Most compounds without a hit are left out; they make up all but 5.6% or so of the library.

SMILES	ALR H2O2 inh	PfG6PD inh	Cardio protect	PfM18AAP inh-1	PHOSPHO1 block	PfM18AAP inh-2	CTSL1 counter
O=C(c1cnn2c(C(F)(F)F)cc(-c3cccs3)nc12)N1CCCC1	.	-6	3	-1	42	.	.
CN(C)/N=C/C=C1\CCC/C(=C\c2ccc(F)c(F)c2)C1=O	-11	6	-8	38*	-1	26	4
CC1Cc2ccccc2N1C(=O)CN1C(=O)NC(C)(CCc2ccccc2)C1=O (stereo not given)	-29	-2	5	-18	27	.	.
Cc1ccc(O)c(C(=O)CC(=O)c2ccccc2Cl)c1	45	-9	11	-2	41	.	.
COc1ccc(OCC(=O)NNC(=S)NC(=O)c2ccc([N+](=O)[O-])cc2)cc1	.	18	-4	33*	-34	-3	3
Cc1ccc(NNC(=O)c2snnc2C)cc1Cl	.	-5	-4	4	42	.	.
Cc1ccc(S(=O)(=O)Nn2cnnc2)cc1	.	5	-5	65*	46	56*	-2
Cc1cc(F)ccc1S(=O)(=O)Nc1ccc(O)c(Sc2ncn[nH]2)c1	99*	29	-2	52*	10	11	-4
CCOC(=O)c1nnn(-c2nonc2N)c1CSc1nnc(N)s1	0	16	4	1	-20	.	.
O=C(c1ccccc1Cl)N1N=C(c2cccs2)CC1c1cccc(O)c1 (stereo not given)	-1	10	2	1	-4	.	.
CCC(=O)NNc1nc2c(Cl)cccc2s1	-2	1	0	33*	38	19	-3
Cn1c(O)c(/C=N/NC(=O)c2cc3ccccc3cc2O)c2ccccc21	.	-44	4	32*	30	0	7
Cn1c(CO)cnc1SCC(=O)c1ccc(F)cc1	.	1	-4	-10	28	.	.
Cc1cccc(Nc2c3c(nc4ccccc24)CCC3)c1	63	-4	-17	-1	-1	.	.
O=C(COc1ccc([N+](=O)[O-])cc1)Nn1cnnc1	0	-2	-3	41*	-5	-19	-1
Cc1csc(Nc2cccc3ccccc23)n1	2	14	-7	7	-12	.	.
COc1ccc(/C=N/n2cnn(Cc3ccccc3Cl)c2=S)cc1	-10	27	-19	34*	-98	-50	-3
CCNc1nc(NCC)nc(N/N=C/c2cc(OC)c(OC)c(OC)c2)n1	7	8	4	-18	12	.	.
COc1ccc(C(=O)NCC(=O)N/N=C/c2ccco2)cc1OC	.	-9	0	44*	20	-54	-6
CC1=NNC(=O)C1CCC(=O)N/N=C/c1ccc(Cl)cc1 (stereo not given)	17	5	1	0	28	.	.
Clc1ccc(-n2cccc2/C=N/n2cnnc2)cc1	-14	-13	-1	41*	5	-22	-6
Cn1c2c(c(=O)n1-c1ccccc1)CSCC2	-4	-11	2	.	.	.	.
O=C(O)c1ccnc(SCC(=O)c2ccccc2)c1	.	-13	0	50*	9	26	0
Cc1c(NC(=S)N/N=C\c2ccccc2O)c(=O)n(-c2ccccc2)n1C	39	-15	44	36*	11	-2	3
NNc1ccc2nncn2n1	5	25	2	40*	20	39*	-5
SMILES	ALR H2O2 inh	PfG6PD inh	Cardio protect	PfM18AAP inh-1	PHOSPHO1 block	PfM18AAP inh-2	CTSL1 counter
O=c1[nH]c(CSc2ncn[nH]2)nc2ccccc12	-2	1	20	69*	24	73*	5
CN(C(=O)COC(=O)/C=C/c1cn(-c2ccccc2)nc1-c1ccc2c(c1)OCCO2)C1CCS(=O)(=O)C1 (stereo not given)	-3	11	35	5	-45	.	.
O=C(CCN1CCCO1)NC1CCCc2c1cnn2-c1ccccc1F (stereo not given)	-2	-3	3	-4	12	.	.
COc1ccc(/C(=N\Nc2ccccc2C(=O)O)c2ccccc2)cc1	99*	-9	-2	38*	-5	-12	0
Cc1cccc(NC(=O)CSc2nc3[nH]ncc3c(=O)n2-c2ccccc2)c1	1	.	.	36*	-15	-2	3
Cc1ccc(S(=O)(=O)N2C[C@H]3C(=O)C[C@@H](c4ccccc4)N(S(=O)(=O)c4ccccc4)[C@H]3C[C@H]2c2ccccc2)cc1	.	.	8	.	.	.	.
Clc1cc(Cl)cc(Nc2ncn[nH]2)c1	.	9	-2	45*	-4	36*	-4
CCNC(=O)CC1C(=O)N(c2ccccc2)C(=O)N1CCOC (stereo not given)	-7	-9	8	-8	48	.	.
COc1cc(OC)c(C(=O)OCC(=O)NC23CC4CC(CC(C4)C2)C3)cc1OC	-1	-19	8	.	.	.	.
Cc1ccccc1S(=O)(=O)N(C)C[C@H]1OCc2cn(nn2)CCCC(=O)N([C@H](C)CO)C[C@@H]1C	.	.	5	.	.	.	.
CNC(=O)c1cc(C(=O)c2ccc(Cl)cc2)c[nH]1	.	7	0	-7	18	.	.
S=C(Nc1ccccc1)Nn1cnnc1	.	22	2	65*	-15	61*	5
COC(=O)c1c(NC(=O)/C=C/C(=O)O)sc(C)c1-c1ccc(C(C)C)cc1	33	-20	-8	7	-112	.	.
CCC(=O)NNc1nc2c(C)cccc2s1	13	19	3	48*	1	23	-4
Cc1ccc2sc(NNC(=O)C3=COCCO3)nc2c1C	99*	-12	10	32*	27	21	-1
Oc1cc(O)c2c(c1)O[C@H](c1ccc(O)c(O)c1)[C@H](O)C2	99*	18	2	81*	31	66*	1
CCOC(=O)NNc1ccc(C(F)(F)F)cn1	11	-7	5	56*	25	35*	-5
COc1cccc(C(=S)N2CCCC2)c1OC	-16	50	-2	39*	-26	-19	-2
CC(C)CNC1=CC(=O)CC(c2ccco2)C1 (stereo not given)	-9	1	-2	40*	4	-16	-5
COc1cc(SC)ccc1C(=O)N1CCN(c2ccccc2)CC1	51	-20	0	-10	53	.	.
CC(C)(CC(=O)O)CC(=O)N1CCCN(c2nccc(C(F)(F)F)n2)CC1	21	-15	0	-9	.	.	.
COc1ccc(OC)c(S(=O)(=O)Nc2ccc(O)c(Sc3ncn[nH]3)c2)c1	99*	30	-1	64*	20	36*	0
COc1ccc(NS(=O)(=O)c2ccc3c(c2)[C@H]2C=CC[C@H]2[C@@H](c2ccc(C(=O)O)cc2)N3)cc1	-11	-2	-2	18	14	.	.
CCOC(=O)/C=C/C(=O)OCC(=O)Nc1ccc(Cl)cn1	14	1	-4	-19	-2	.	.
COCCn1c(C)cc(C(=O)COC(=O)c2ccc3ncsc3c2)c1C	-5	5	-3	-53	-8	.	.
O=[N+]([O-])c1ccc(N/N=C/c2cccc(O)c2O)cc1	6	54	34	36*	29	4	1
